# Calls of active or inactive are those of the source.
# What was measured:
# [1] = compound effects on differentiated 3T3-L1 adipocyte viability – cell-based, 3T3-L1 adipocytes, calcein-AM fluorescence, 48 h, basal, profiling panel (AID 1163); settings: 3T3-L1 adipocytes viability, higher = more signal
# [2] = compound effects on hepatocellular carcinoma cell viability – HepG2, calcein-AM fluorescence, 48 h, basal, profiling panel (AID 1164); settings: higher = more signal
# [3] = compound effects on multiple myeloma cell viability – MM1S, calcein-AM fluorescence, 48 h, basal, profiling panel (AID 1165); settings: higher = more signal;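 also: viability of MM1S multiple myeloma cells under basal unstimulated conditions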
# [4] = calcein-AM signal in unstimulated myeloma cells – cell-based, calcein-AM fluorescence, 48 h, PK04 Diversity Set, profiling panel (AID 1166); settings: RPMI8226 myeloma viability, higher = more signal;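 also: cells grown under basal conditions without added stimulus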
# [5] = JC-1 mitochondrial signal, unstimulated HepG2 cells – cell-based, JC-1 fluorescence, 24 h, 100 nL compound, profiling panel (AID 1167); settings: HepG2 mitochondrial potential, higher = more signal
# [6] = JC-1 mitochondrial signal, unstimulated adipocytes – cell-based, JC-1 fluorescence, 3T3-L1 adipocytes, 24 h, 100 nL compound, profiling panel (AID 1168); settings: JC-1 mitochondrial fluorescence, higher = more signal, called active from +8 up or from −8 down
# [7] = JC-1 mitochondrial signal, unstimulated myeloma cells – cell-based, JC-1 fluorescence, RPMI8226, 24 h, 100 nL compound, profiling panel (AID 1169); settings: JC-1 mitochondrial potential fluorescence, higher = more signal
# [8] = JC-1 mitochondrial signal, unstimulated MM1S myeloma – cell-based, JC-1 fluorescence, 24 h, 100 nL compound, profiling panel (AID 1170); settings: MM1S mitochondrial potential, higher = more signal
# [9] = resazurin metabolic signal in A549 cells – cell-based, resazurin fluorescence, 24 h, PK04 Diversity Set, profiling panel (AID 1171); settings: A549 viability, higher = more signal, called active from +8 up or from −8 down
# [10] = resazurin metabolic signal in HepG2 cells – cell-based, resazurin fluorescence, 24 h, PK04 Diversity Set, profiling panel (AID 1172); settings: HepG2 viability, higher = more signal
# [11] = budding yeast growth changes without added modifier – OD600, strain BY4716, 24 h, basal condition, primary screen (AID 1173); settings: S. cerevisiae BY4716 growth, OD600, 24 h; higher = more signal, called active from +8 up or from −8 down
# [12] = viability profiling in MM1S myeloma cells – cell-based, resazurin fluorescence, basal, 24 h, PK04 Diversity Set, profiling panel (AID 1174); settings: higher = more signal, called active from +8 up or from −8 down
# [13] = target: Dihydroorotate dehydrogenase (quinone), mitochondrial (Plasmodium falciparum (isolate 3D7)) (UniProt Q08210); assay: inhibition of P. falciparum DHODH – biochemical, C-terminal His tag, absorbance 600 nm, primary screen (AID 1175); settings: PfDHODH enzyme, DCIP absorbance 600 nm; higher = more signal, called active from +8 up or from −8 down;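 also: recombinant parasite enzyme with a five histidine tag at its C terminus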
# Dihydroorotate dehydrogenase (quinone), mitochondrial (Plasmodium falciparum (isolate 3D7)), sequence (Q08210 whole entry, looked up): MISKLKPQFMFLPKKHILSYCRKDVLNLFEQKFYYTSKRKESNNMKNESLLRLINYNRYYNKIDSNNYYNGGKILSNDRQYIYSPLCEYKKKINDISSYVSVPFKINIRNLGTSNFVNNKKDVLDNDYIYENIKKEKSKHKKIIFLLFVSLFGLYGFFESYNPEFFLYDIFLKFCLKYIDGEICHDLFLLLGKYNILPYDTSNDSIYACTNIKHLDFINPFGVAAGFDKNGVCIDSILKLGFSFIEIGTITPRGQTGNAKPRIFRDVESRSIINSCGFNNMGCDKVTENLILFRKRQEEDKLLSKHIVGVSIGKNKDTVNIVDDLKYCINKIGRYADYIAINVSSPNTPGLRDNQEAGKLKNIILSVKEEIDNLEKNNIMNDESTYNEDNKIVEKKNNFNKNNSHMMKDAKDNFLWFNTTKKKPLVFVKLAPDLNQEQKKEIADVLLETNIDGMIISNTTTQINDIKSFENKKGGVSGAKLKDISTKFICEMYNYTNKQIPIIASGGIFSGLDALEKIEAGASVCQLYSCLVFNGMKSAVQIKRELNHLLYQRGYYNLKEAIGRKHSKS
# [14] = growth modulation of vineyard yeast isolate – strain RM11-1a, OD600, basal, 24 h, primary screen (AID 1177);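 also: cultures grown under basal conditions with no added stressor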; settings: S. cerevisiae RM11-1a growth, OD600, 24 h; higher = more signal, called active from +8 up or from −8 down
# [15] = growth of efflux-deficient E. coli DRC39 – strain DRC39, OD650, 24 h, E. coli filamentation inducers, primary screen (AID 1178);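 also: growth measured as culture turbidity by optical density at 650 nm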; settings: E. coli DRC39 acrAB, higher = more signal, called active from +8 up or from −8 down
# [16] = growth of efflux-deficient E. coli DRC39 – strain DRC39, OD650, 48 h, E. coli filamentation inducers, primary screen (AID 1179);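 also: screen aims at cell division blockers that make cells filament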; settings: E. coli DRC39 delta-acrAB growth, higher = more signal, called active from +8 up or from −8 down
# [17] = viability profiling in RPMI8226 myeloma cells – cell-based, resazurin fluorescence, basal, 24 h, PK04 Diversity Set, profiling panel (AID 1180); settings: higher = more signal;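 also: RPMI8826 multiple myeloma cell line at 5000 cells per well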
# [18] = target: E3 ubiquitin-protein ligase XIAP (Homo sapiens) (UniProt P98170); assay: small molecules binding XIAP protein – biophysical, small-molecule microarray, fluorescence 635 nm, primary screen (AID 1181); settings: higher = more signal;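 also: score merges 667 nm emission and signal to noise over triplicate slides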
# E3 ubiquitin-protein ligase XIAP (Homo sapiens), sequence (P98170 whole entry, looked up, the tested form may be a part): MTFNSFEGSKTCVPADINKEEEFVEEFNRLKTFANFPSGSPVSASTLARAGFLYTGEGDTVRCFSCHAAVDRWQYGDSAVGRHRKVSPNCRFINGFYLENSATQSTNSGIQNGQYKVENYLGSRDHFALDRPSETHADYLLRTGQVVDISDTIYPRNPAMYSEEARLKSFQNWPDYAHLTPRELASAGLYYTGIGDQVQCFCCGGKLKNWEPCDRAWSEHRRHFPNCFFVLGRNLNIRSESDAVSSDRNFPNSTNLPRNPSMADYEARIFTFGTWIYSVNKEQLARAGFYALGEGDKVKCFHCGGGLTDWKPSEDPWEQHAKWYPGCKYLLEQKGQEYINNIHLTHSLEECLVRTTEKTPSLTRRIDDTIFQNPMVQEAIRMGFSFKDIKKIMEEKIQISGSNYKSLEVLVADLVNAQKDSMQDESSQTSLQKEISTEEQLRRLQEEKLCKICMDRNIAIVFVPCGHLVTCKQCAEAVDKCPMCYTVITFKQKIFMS
# [19] = tested on: XIP peptide (Xip251-270) binding; assay: XIP fragment 251-270 binding compounds – biochemical, small-molecule microarray, fluorescence 635/667 nm, 0.1 µg/mL protein, primary screen (AID 1182); settings: fluorescent protein binding, 635 nm, higher = more signal, called active from +8 up or from −8 down
# [20] = tested on: XIP peptide (Xip251-270); assay: compounds binding XIP fragment 251-270 – biochemical, small-molecule microarray, fluorescence 635/667 nm, 0.5 µg/mL protein, primary screen (AID 1183); settings: fluorescence 635 nm, higher = more signal
SMILES,z-score [1],z-score [2],z-score [3],z-score [4],z-score [5],z-score [6],z-score [7],z-score [8],z-score [9],z-score [10],z-score [11],z-score [12],composite z-score [13],z-score [14],z-score [15],z-score [16],z-score [17],composite z-score [18],composite z-score [19],composite z-score [20]
COc1ccc([Si](C)(C)[C@@H]2[C@@H](CC(=O)N3CCC[C@H]3CO)O[C@]3(C(=O)N(Cc4ccc(N5CCC5=O)cc4)c4ccccc43)[C@H]2C)cc1,0.592,-3.27,-2.7,-4.39,-1.56,1.28 (inactive),-1.18,-1.66,-1.99 (inactive),-1.43,-1.17 (inactive),-2.01 (inactive),-2.42 (inactive),0.613 (inactive),1.34 (inactive),1.2 (inactive),-5.16,-0.117,1.15 (inactive),0.713
C=CCC(OC(C)=O)[C@@H]1[C@@H](N(Cc2cccc3ccccc23)C(=O)Cc2ccc(OC)cc2)c2cc(OCCCO)ccc2N1C(=O)Cc1ccc(OC)cc1 (stereo not given in full),1.47,0.691,1.76,-1.55,2.38,0.847 (inactive),-0.44,0.791,0.493 (inactive),-0.197,-1.63 (inactive),0.844 (inactive),0.363 (inactive),-0.27 (inactive),1.51 (inactive),0.443 (inactive),0.666,0.183,-0.203 (inactive),-0.665
C=C(CCCC)/C(=C/C[C@@H](OC(=O)c1ccncc1)c1ccc(OCCO)cc1)c1cnc2ccccc2c1,1.56,-0.375,-1.52,-0.393,2.07,-0.0617 (inactive),-0.344,0.279,0.395 (inactive),0.0347,-2.64 (inactive),0.803 (inactive),-2.2 (inactive),0.365 (inactive),1 (inactive),0.734 (inactive),1.59,-0.035,0.384 (inactive),0.697
CC(C)[Si](C#C[Si](C(C)C)(C(C)C)C(C)C)(O[C@H](C)c1cn([C@H](C)c2ccccc2)nn1)C(C)C,0.517,0.417,-0.908,1.5,2.71,1.94 (inactive),-0.87,0.265,3.13 (inactive),1.3,-0.0779 (inactive),2.34 (inactive),-0.32 (inactive),-1.88 (inactive),2.06 (inactive),0.944 (inactive),2.41,-0.0559,-0.608 (inactive),0.193
COC(=O)c1c2oc(c1C(=O)OC)C(=O)N[C@@H](C(C)C)Cn1nncc1C1(CCCCC1)NC(=O)N[C@H](CO)CC2,-0.5,0.619,0.276,-0.161,1.58,0.994 (inactive),0.144,1.08,2.11 (inactive),2.17,-3.46 (inactive),1.4 (inactive),0.62 (inactive),-0.989 (inactive),2.61 (inactive),2.18 (inactive),0.928,0.0623,-0.503 (inactive),-0.985
CCOC(=O)C[C@H]1[C@H](OC(=O)Cc2ccc3c(c2)OCO3)[C@@H](NC(=O)c2ccc3ccccc3c2)c2cc(OCCCO)ccc2N1C(=O)c1ccc2ccccc2n1,0.898,1.94,-0.144,0.934,2.77,3.13 (inactive),0.319,1.64,1.09 (inactive),1.36,-1.73 (inactive),-0.0816 (inactive),0.623 (inactive),-4.07 (inactive),1.23 (inactive),0.0331 (inactive),-0.375,0.128,0.467 (inactive),-0.275
COc1ccc([Si](C)(C)[C@H]2[C@H](CCO)O[C@@]3(C(=O)N(Cc4ccc(N5C(=O)c6cccc7cccc5c67)cc4)c4ccccc43)[C@@H]2C)cc1,2.06,-2.91,-1.23,-3.75,0.00974,1.68 (inactive),-1.07,-1.6,-2.51 (inactive),-1.26,-0.433 (inactive),-2.4 (inactive),-0.344 (inactive),2.48 (inactive),2.3 (inactive),1.4 (inactive),-4.55,0.0223,0.529 (inactive),0.623
C=C(CCCC)/C(=C/C[C@H](OC(=O)c1ccncc1)c1ccc(CO)o1)c1cnc2ccccc2c1,0.87,-0.76,-2.31,0.117,0.265,1.03 (inactive),0.519,-0.656,0.274 (inactive),0.921,-1.7 (inactive),0.511 (inactive),-6.96 (inactive),-0.716 (inactive),1.67 (inactive),1.01 (inactive),0.874,-0.105,0.291 (inactive),0.413
C=C(C(=O)CC[C@H](OC(C)=O)c1ccc(CO)o1)C(C)C,2.11,-1.14,-2.73,-0.639,0.672,2.3 (inactive),-0.378,0.548,-0.158 (inactive),0.0204,-0.273 (inactive),0.0516 (inactive),-0.969 (inactive),-0.487 (inactive),1.63 (inactive),0.359 (inactive),0.739,0.0028,2.48 (inactive),-0.365

# — PubChem BioAssay
